Experimental data: PubChem BioAssay
A number with no mark means an inactive call. Calls of active or inactive are those of the source. Unless noted, no stated cut-off is given here; in the data, active means inhibition above about 25%; inactive means the rest.

Assays:
[1] = molecular target: Nuclear receptor coactivator 1 (Homo sapiens) (UniProt Q15788); assay: SRC1 coactivator transcriptional activity inhibitors, confirmation, cell-based, luminescence, quadruplicate (AID 588820;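 active means mean inhibition above 46.68%, the untreated control wells mean plus 3 SD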;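 further: 0% = DMSO wells and 100% = gossypol 36 µM treated wells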); conditions: HEK293 GAL4-SRC1 luciferase reporter, at 3.6 µM, active compounds read high
[2] = VP16 transactivation inhibitors, counter-screen for SRC1 inhibitor project, cell-based, luminescence, high throughput (AID 588824); conditions: cell-based VP16 transactivation luciferase luminescence; at 3.6 µM; active compounds read high

Nuclear receptor coactivator 1 (Homo sapiens), sequence (Q15788 whole entry, looked up, the tested form may be a part): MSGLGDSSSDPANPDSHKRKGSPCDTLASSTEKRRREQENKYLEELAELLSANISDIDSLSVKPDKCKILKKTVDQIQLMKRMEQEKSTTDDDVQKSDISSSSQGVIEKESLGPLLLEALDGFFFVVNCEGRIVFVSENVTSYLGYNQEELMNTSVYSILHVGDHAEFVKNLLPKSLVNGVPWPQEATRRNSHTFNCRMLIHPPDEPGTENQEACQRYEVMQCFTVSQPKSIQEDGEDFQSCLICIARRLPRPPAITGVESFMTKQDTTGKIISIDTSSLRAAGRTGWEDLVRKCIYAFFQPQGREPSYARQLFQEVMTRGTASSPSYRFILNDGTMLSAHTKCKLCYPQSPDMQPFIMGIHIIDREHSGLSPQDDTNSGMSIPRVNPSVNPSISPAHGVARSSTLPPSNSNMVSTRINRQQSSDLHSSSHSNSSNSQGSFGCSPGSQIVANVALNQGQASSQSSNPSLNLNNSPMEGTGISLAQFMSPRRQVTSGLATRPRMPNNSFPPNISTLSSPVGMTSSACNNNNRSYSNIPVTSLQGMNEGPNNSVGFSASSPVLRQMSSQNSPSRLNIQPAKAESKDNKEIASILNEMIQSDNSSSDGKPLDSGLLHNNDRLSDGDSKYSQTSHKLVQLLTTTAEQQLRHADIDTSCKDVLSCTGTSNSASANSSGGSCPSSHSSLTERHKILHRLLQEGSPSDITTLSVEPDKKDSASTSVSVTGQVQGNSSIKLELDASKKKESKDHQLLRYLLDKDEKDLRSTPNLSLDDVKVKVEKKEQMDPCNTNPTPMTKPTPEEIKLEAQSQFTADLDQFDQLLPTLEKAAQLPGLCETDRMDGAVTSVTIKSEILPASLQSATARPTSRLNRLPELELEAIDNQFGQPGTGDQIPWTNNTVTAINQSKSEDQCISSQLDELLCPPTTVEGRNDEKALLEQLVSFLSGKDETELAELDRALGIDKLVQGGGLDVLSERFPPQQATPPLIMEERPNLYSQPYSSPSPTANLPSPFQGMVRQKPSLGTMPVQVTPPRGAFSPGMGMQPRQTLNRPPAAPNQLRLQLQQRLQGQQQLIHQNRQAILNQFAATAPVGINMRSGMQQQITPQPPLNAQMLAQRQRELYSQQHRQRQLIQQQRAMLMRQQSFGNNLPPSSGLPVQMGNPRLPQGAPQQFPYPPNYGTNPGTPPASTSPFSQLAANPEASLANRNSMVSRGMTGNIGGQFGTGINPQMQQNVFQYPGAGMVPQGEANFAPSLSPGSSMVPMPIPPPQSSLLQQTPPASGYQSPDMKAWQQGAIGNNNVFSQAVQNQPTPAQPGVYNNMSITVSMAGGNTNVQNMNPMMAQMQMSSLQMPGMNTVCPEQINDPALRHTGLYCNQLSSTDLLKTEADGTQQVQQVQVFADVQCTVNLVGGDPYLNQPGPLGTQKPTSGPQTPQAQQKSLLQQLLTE

With `Cc1cc2nc(C3CCCCC3)c(Cc3cccc(F)c3)n2c(C)c1Br` the inhibition [1] was 4.23% and the inhibition [2] was 11.8%.

In the case of `CC(C)OCCCn1c(=O)c2ccccc2n2c(CCC(=O)N3CCN(c4ccccn4)CC3)nnc12`, the inhibition [1] is reported as -22.8% and the inhibition [2] is reported as -9.58%.

`S=C1SCN(Cc2ccccn2)CN1Cc1ccco1` showed an inhibition [1] of -2.15% and an inhibition [2] of -1.66%.

For `Cc1nc2ccccn2c1-c1ccnc(=S)[nH]1`, the inhibition [1] was 31.1% and the inhibition [2] was 11.1%.

Compound `COc1ccc(C)cc1S(=O)(=O)N1CCCC(N2CCN(c3ccccc3)CC2)C1` (stereo not given) has an inhibition [1] of 2.59% and an inhibition [2] of 6.89%.

With `O=C(NC1CCCCC1)C(c1ccc(F)cc1)N(Cc1ccco1)C(=O)c1csnn1` (stereo not given) the inhibition [1] was -14.3% and the inhibition [2] was -0.45%.

In the case of `CCOC(=O)N1CCN(C2=Nc3cccc4cccc2c34)CC1`, the inhibition [1] is reported as -13.8% and the inhibition [2] is reported as -0.04%.

Work on `Cc1ccc(N2C(N)=C(C#N)C3(C(=O)N(C)c4ccccc43)C3=C2CC(C)(C)CC3=O)cc1Cl` (stereo not given) yielded an inhibition [1] of 3.57% and an inhibition [2] of 14.7%.

`CCN(C(=O)c1cccc(S(=O)(=O)N(C)C)c1)C12CC3CC(CC(C3)C1)C2` showed an inhibition [1] of 14.8% and an inhibition [2] of 19.5%.

`COc1ccc(S(=O)(=O)N(C)C[C@H]2Oc3c(NC(=O)Nc4c(C)noc4C)cccc3C(=O)N([C@H](C)CO)C[C@@H]2C)cc1` showed an inhibition [1] of 6.86% and an inhibition [2] of 9.48%.

In the case of `COc1ccc(CNC(=O)C(c2ccc(C)cc2)N(Cc2cccs2)C(=O)c2ccc3c(c2)OCCO3)cc1` (stereo not given), the inhibition [1] is reported as -13.9% and the inhibition [2] is reported as -1.62%.

For `CC(=C\c1ccccc1)/C=C1/SC(=S)N(CCC(=O)O)C1=O`, the inhibition [1] was -20.4% and the inhibition [2] was -5.15%.

Compound `O=c1c2ccccc2oc2ccc(C#CC3(O)CCCCC3)cc12` has an inhibition [1] of -38.7% and an inhibition [2] of -23.9%.

With `Cc1cc2c(OCC(O)CNCc3ccco3)cccc2[nH]1` (stereo not given) the inhibition [1] was -14.2% and the inhibition [2] was -11.1%.

Work on `COc1ccc(S(=O)(=O)Nc2ccccc2C(=O)N2CCCC2)cc1OC` yielded an inhibition [1] of -5.26% and an inhibition [2] of -1.42%.

`O=C(Nc1nc(-c2ccccn2)cs1)c1cccc(-n2cnnn2)c1` showed an inhibition [1] of 17.6% and an inhibition [2] of 7.13%.

With `O=C(N/N=C/c1cc(Cl)ccc1O)c1ccccc1Br` the inhibition [1] was 12.6% and the inhibition [2] was 7.53%.

With `Cc1ccc(OCC(=O)Oc2c(C)cccc2C)cc1C` the inhibition [1] was -3.92% and the inhibition [2] was -9.72%.

With `CC[C@H](C)[C@H](NC(N)=O)C(=O)NCCc1ccc(OC)c(OC)c1` the inhibition [1] was -11% and the inhibition [2] was -10.9%.

Work on `COC(=O)c1cccc(NC(=O)c2ccc[n+]([O-])c2)c1` yielded an inhibition [1] of -21.8% and an inhibition [2] of 4.7%.

Compound `N#CCCN(C(=O)COC(=O)c1ccc2c(=O)n3c(nc2c1)CCC3)c1ccc(F)cc1` has an inhibition [1] of -14.7% and an inhibition [2] of 2.54%.

Work on `Cc1ccccc1N(C(=O)c1csnn1)C(C(=O)NC1CCCCC1)c1ccncc1` (stereo not given) yielded an inhibition [1] of -16% and an inhibition [2] of -5.53%.

`CCOc1ccc(CCN2C(=S)N([C@@H](Cc3ccc(O)cc3)CN3CCC[C@@H]3CN3C(=S)NC[C@@H]3CC(C)C)C[C@@H]2CC(C)C)cc1` gave an inhibition [1] of -13% and an inhibition [2] of -0.17%.

Work on `COc1ccc(CCC(C)NCc2cc(OC)cc(OC)c2)cc1` (stereo not given) yielded an inhibition [1] of -28.3% and an inhibition [2] of -6.4%.

Work on `Cc1[nH]nc2ncc(C(=O)c3cc(F)ccc3O)cc12` yielded an inhibition [1] of 18.4% and an inhibition [2] of 16.1%.

Compound `COc1ccc(-c2nnc(NC(=O)CSc3ccccc3)s2)cc1OC` has an inhibition [1] of 1.2% and an inhibition [2] of -8.89%.

For `CC1CC(C)CN(c2ncc3c(n2)CC(c2ccc(Cl)cc2)CC3=O)C1` (stereo not given), the inhibition [1] was -7.75% and the inhibition [2] was 3.59%.

With `Cc1cccc(C)c1NC(=O)C1(C)CCC(=O)N1c1cc(C(C)(C)C)nn1C` (stereo not given) the inhibition [1] was -13.6% and the inhibition [2] was -5.42%.

In the case of `CCCCCCn1c(NCC)nc2c1c(=O)n(C)c(=O)n2C`, the inhibition [1] is reported as -1.77% and the inhibition [2] is reported as 35.5% (active).

In the case of `Cn1c(O)c(N=NC(=N)N)c2ccccc21`, the inhibition [1] is reported as 5.65% and the inhibition [2] is reported as 11.6%.

In the case of `Cc1ccc(C)c(CN2C(=O)c3ccccc3S(=O)c3ccc(C(=O)N4CCN(c5ccccn5)CC4)cc32)c1` (stereo not given), the inhibition [1] is reported as -18.5% and the inhibition [2] is reported as 77.7% (active).

For `COc1ccc(NC(=O)CN(C)C(=O)c2ccc(N3CCCCC3)c([N+](=O)[O-])c2)cc1`, the inhibition [1] was -5.37% and the inhibition [2] was -5.37%.

Work on `CC(C(=O)Nc1ccon1)N1C(=O)c2ccccc2S1(=O)=O` (stereo not given) yielded an inhibition [1] of -3.82% and an inhibition [2] of 11.8%.

In the case of `CCOC(=O)C(Cc1c(F)cccc1Cl)c1ccno1` (stereo not given), the inhibition [1] is reported as -2.31% and the inhibition [2] is reported as -14.2%.

For `O=C(Nc1ccccc1)c1ccc(S(=O)(=O)NCc2cccnc2)cc1`, the inhibition [1] was -8.68% and the inhibition [2] was 0.28%.

For `O=C(Nc1ccc(OCC(F)(F)C(F)F)c(C(F)(F)F)c1)c1ccccc1O`, the inhibition [1] was -35.3% and the inhibition [2] was 6.93%.

Compound `CC(=O)OCC1OC(n2cc(F)c(=O)[nH]c2=O)C(OC(C)=O)C1OC(C)=O` (stereo not given) has an inhibition [1] of 5.02% and an inhibition [2] of 22.9%.

In the case of `Cc1ccc(N2CC(C(=O)N3CCC(C(=O)NCCCOC(C)C)CC3)CC2=O)cc1` (stereo not given), the inhibition [1] is reported as -30.7% and the inhibition [2] is reported as -8.26%.

`CCOc1ccc(OCCC(=O)OCC(=O)NNC(=O)c2ccccc2)cc1` gave an inhibition [1] of -5.67% and an inhibition [2] of -3.09%.

Work on `Cc1ccc(NC(=O)c2cnc(N3CCN(c4ccccn4)CC3)c3ccccc23)c(Br)c1` yielded an inhibition [1] of -15.2% and an inhibition [2] of 17.7%.

Work on `COc1ccc(-n2cnc(N)c2C(=O)c2cccc([N+](=O)[O-])c2)cc1` yielded an inhibition [1] of 38.1% and an inhibition [2] of 18.6%.

In the case of `COc1cc2c(cc1OC)C(C)N(C(=O)c1cc3ccccc3o1)CC2` (stereo not given), the inhibition [1] is reported as -4.6% and the inhibition [2] is reported as 2.25%.

In the case of `COc1ccc(Nc2ncnc3ccc(C)cc23)cc1`, the inhibition [1] is reported as 26.8% and the inhibition [2] is reported as 15.7%.

`CCN(C(=O)c1ccc(S(=O)(=O)N2CCC(C)CC2)cc1)C1CCS(=O)(=O)C1` (stereo not given) gave an inhibition [1] of -0.29% and an inhibition [2] of 2.08%.

With `COc1ccc([C@H]2CC(=O)C=C(c3ccnc4ccc(Cl)cc34)C2)cc1` the inhibition [1] was 2.04% and the inhibition [2] was 29.2% (active).

`C=C(C)Cn1c(SCC(=O)O)nc2c1c(=O)[nH]c(=O)n2C` gave an inhibition [1] of 5.38% and an inhibition [2] of 10.2%.

With `CN1CCN(c2ccccc2/C=C2/C(=O)Nc3ccccc32)CC1` the inhibition [1] was -7.17% and the inhibition [2] was 10.8%.

Work on `COc1cc(NC(=O)c2cccc3c(-c4cnn(C)c4)coc23)cc(OC)c1OC` yielded an inhibition [1] of -26.3% and an inhibition [2] of -0.35%.

In the case of `CO/N=C/C(c1ccc(Cl)nc1)S(=O)(=O)c1ccccc1` (stereo not given), the inhibition [1] is reported as -12.5% and the inhibition [2] is reported as -1.73%.

Work on `CSCCC(NC(=O)c1ccco1)C(=O)OCC(=O)N(Cc1ccccc1)C(C)(C)C` (stereo not given) yielded an inhibition [1] of -15.8% and an inhibition [2] of -3.79%.

`O=C(CSc1nc(C2CC2)nc2ccccc12)Nc1cccc(O)c1` gave an inhibition [1] of -0.77% and an inhibition [2] of 1.43%.

`CCC(CC)C(=O)N(C)c1c(C)nc2c(OCc3ccc(OC(F)F)cc3)cccn12` showed an inhibition [1] of -18.2% and an inhibition [2] of 5.06%.

`O=c1[nH]cnc2sc3c(c12)CCCCC3` gave an inhibition [1] of -0.67% and an inhibition [2] of -2.41%.

Work on `c1cc2c(cn1)cnc1cscc12` yielded an inhibition [1] of 40.9% and an inhibition [2] of 7.33%.

Compound `O=C1NC[C@H](c2ccccc2)OC(=O)[C@@H](Cc2ccc(F)cc2)C/C=C\C[C@H]1CC(=O)N(CCO)Cc1ccccc1` has an inhibition [1] of -35% and an inhibition [2] of -0.29%.

For `Cc1c(C(=O)N/N=C/C(C)C)[nH]c2ccc([N+](=O)[O-])cc12`, the inhibition [1] was 17.2% and the inhibition [2] was 14.8%.

For `Cc1nc(N/N=C/c2ccc(O)cc2O)cc(N2CCOCC2)n1`, the inhibition [1] was -26.5% and the inhibition [2] was -14.6%.

`CCOc1cc(/C=N/Nc2nc3ccccc3[nH]2)cc(Br)c1OCC(=O)N(C)C` showed an inhibition [1] of -9.77% and an inhibition [2] of -3.09%.

`COc1ccc(S(=O)(=O)Nc2ccc(F)c(Cl)c2)cc1OC` gave an inhibition [1] of -9.19% and an inhibition [2] of -10.6%.

Compound `COC(=O)N(NC(=O)C(O)(CCC(C)C)CCC(C)C)c1ccccc1` has an inhibition [1] of 16.2% and an inhibition [2] of 11.5%.

`CC(=O)c1cc2c(C)cc(=O)oc2cc1O` gave an inhibition [1] of 19.4% and an inhibition [2] of 6.17%.

Work on `O=C(CCn1cnc(-c2ccccc2)c1-c1ccccc1)N/N=C/c1ccccc1O` yielded an inhibition [1] of 18.6% and an inhibition [2] of 11.4%.

With `CC(=O)Nc1ccc(NC(=O)C(C)OC(=O)CCSc2ccccc2Cl)cc1` (stereo not given) the inhibition [1] was -6.34% and the inhibition [2] was 4.67%.

With `COc1ccc(NC(=O)COc2ccccc2Cc2ccccc2)cc1S(N)(=O)=O` the inhibition [1] was 38.1% and the inhibition [2] was 32.3% (active).

Compound `CCCCCCCC[n+]1c(C)n(-c2ccccc2)c2ccc(NC(C)=O)cc21` has an inhibition [1] of 15.6% and an inhibition [2] of 19.2%.

`CCOc1cc(C(=S)N2CCCCC2)ccc1OCC(=O)NCc1ccccc1` showed an inhibition [1] of -15.9% and an inhibition [2] of -12.5%.

`CCC(C)C(=O)Nc1nc(C)c(-c2csc(Nc3cc(Cl)ccc3OC)n2)s1` (stereo not given) gave an inhibition [1] of -14.5% and an inhibition [2] of -1.24%.

Compound `C=C1CCC[C@]2(C)C[C@H]3OC(=O)C(CN4CC(C)OC(C)C4)[C@H]3C[C@@H]12` (stereo not given in full) has an inhibition [1] of -0.94% and an inhibition [2] of 2.96%.

Compound `Cn1c(=O)c2[nH]c(COc3ccc(C(C)(C)C)cc3)nc2n(C)c1=O` has an inhibition [1] of 29.4% and an inhibition [2] of 18.8%.

Work on `O=C(Nc1ccc2c(c1)OCCO2)C(c1cc2ccccc2o1)N1CCN(C/C=C/c2ccccc2)CC1` (stereo not given) yielded an inhibition [1] of -6.79% and an inhibition [2] of -12.4%.
